Laboratory results: PubChem BioAssay AID602430 (NMMLSC, 2012)
The other results are listed elsewhere or left out.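 The calls were made as follows: active = repeat-averaged ratio response below 75% of DMSO, the collection mean minus 3 SD; inactive = the rest.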

molecular target: ATP-binding cassette sub-family B member 6 (Homo sapiens) (UniProt Q9NP58); assay: blockers of ABCB6-driven porphyrin uptake – K562-ABCB6 cells, flow cytometry, cherry pick 1, confirmation (AID 602430); conditions: K562-ABCB6 porphyrin accumulation, 1 h, at 10 µM, active compounds read low;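 also: median porphyrin fluorescence at 575 nm with 488 nm excitation from mitochondria; lower ratio means less porphyrin signal so ABCB6 inhibition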
Sequence (Q9NP58 whole entry, looked up): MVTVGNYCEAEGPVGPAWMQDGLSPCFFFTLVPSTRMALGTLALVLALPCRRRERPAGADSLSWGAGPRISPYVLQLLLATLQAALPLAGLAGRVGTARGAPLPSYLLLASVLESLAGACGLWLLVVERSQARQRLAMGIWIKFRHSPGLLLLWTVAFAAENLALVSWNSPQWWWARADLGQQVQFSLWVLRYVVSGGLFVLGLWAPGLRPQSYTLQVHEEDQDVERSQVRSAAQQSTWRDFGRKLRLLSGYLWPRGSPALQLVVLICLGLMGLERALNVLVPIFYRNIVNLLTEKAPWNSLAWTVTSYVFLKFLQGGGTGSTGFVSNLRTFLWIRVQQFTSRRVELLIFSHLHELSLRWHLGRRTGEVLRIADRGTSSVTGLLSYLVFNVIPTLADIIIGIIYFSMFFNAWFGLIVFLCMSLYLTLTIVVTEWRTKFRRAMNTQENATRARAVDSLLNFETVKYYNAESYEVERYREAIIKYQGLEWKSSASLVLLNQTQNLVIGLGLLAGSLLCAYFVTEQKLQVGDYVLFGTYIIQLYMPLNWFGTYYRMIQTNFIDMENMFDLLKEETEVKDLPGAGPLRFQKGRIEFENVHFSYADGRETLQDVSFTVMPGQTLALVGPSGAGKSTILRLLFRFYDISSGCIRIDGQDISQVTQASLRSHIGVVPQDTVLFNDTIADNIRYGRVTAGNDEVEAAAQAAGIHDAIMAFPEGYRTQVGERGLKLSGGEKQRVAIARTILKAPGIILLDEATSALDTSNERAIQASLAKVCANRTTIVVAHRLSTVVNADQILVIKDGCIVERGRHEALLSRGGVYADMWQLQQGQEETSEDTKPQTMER

Ratio response (% of DMSO), inactive:
CCOC(=O)N1CCN(C(=O)CN(C2CCCCC2)S(C)(=O)=O)CC1 101%
O=C(Nn1cnc2ccccc2c1=O)c1ccc(F)cc1Cl 93%
CC(C(=O)Nc1ccc(F)c(F)c1F)N1CCCCCC1 (centres undefined) 101%
COc1cccc(N(CC(=O)N2CCc3ccccc3C2)S(C)(=O)=O)c1 100%
Cc1cccc(NC(=O)c2nc(S(=O)(=O)Cc3ccccc3)ncc2Cl)c1 90%
O=C(Cc1cccs1)NCc1cccc(C(F)(F)F)c1 103%
CCOc1ccc(NC(=O)CC2NCCNC2=O)cc1 (centres undefined) 100%
Cc1cccc(CS(=O)(=O)c2ncc(Cl)c(C(=O)Nc3ccc(F)cc3)n2)c1 89%
Cc1ccccc1NC(=O)C(C)OC(=O)CCC(=O)N(CC(C)C)c1c(N)n(CC(C)C)c(=O)[nH]c1=O (centres undefined) 101%
Cc1cccc(N2CCN(C(=O)CCS(=O)(=O)c3ccc4c(c3)NC(=O)C(C)S4)CC2)c1C (centres undefined) 96%
CCn1c(COc2ccccc2)nnc1SCC(=O)Nc1ccc2c(c1)OCCO2 97%
Cc1ccccc1OCC(=O)Nc1nnc(S(=O)(=O)N2CCCC2)s1 101%
COc1cc2[nH]c(=S)n(Cc3ccc(F)cc3)c(=O)c2cc1OC 100%
CCS(=O)(=O)N1CCC(N2CCN(c3ccccc3)CC2)CC1 103%
O=C(COc1ccc(-n2cnnn2)cc1)Nc1ccccc1Cl 99%
Cc1ccc2nc3c(cc(C(=O)NCCc4ccccc4)c(=N)n3CC3CCCO3)c(=O)n2c1 (centres undefined) 102%
Cc1nn(-c2ccccc2)c(C)c1C(=O)OCC(=O)NC(=O)NC1CCCCC1 97%
CC(C)C(=O)NCC(c1cccs1)S(=O)(=O)c1ccc(F)cc1 (centres undefined) 100%
CCCOC(=O)C1=C(C)NC2=C(C(=O)C(C(=O)OC)C(C)C2)C1c1ccc(N(C)C)cc1 (centres undefined) 100%
Cc1ccc(Cl)cc1N1CCN(C(=O)c2cccc3c(=O)c(C)c(-c4ccccc4)oc23)CC1 102%
Cc1cc(C)cc(NC(=O)NCc2ccccn2)c1 96%
COC(=O)CNC(=O)c1cc(-c2ccncc2)nc2ccccc12 101%
COc1ccc(CCNC2=C(Cl)C(=O)N(Cc3ccccc3)C2=O)cc1OC 100%
CC1(C(=O)NS(=O)(=O)c2cccc(F)c2)CCN1C(=O)Cc1cc(F)ccc1F (centres undefined) 97%
CC1(C)Cc2c(C#N)c(SCc3nc4ccccc4[nH]3)nc(N3CCOCC3)c2CO1 96%
OCCC1CN(Cc2cnc(-c3ccccc3)s2)CCN1CCc1ccccc1 (centres undefined) 102%
Cc1ccc(SCC(=O)Nc2ncc(C)s2)cc1 103%
O=C1CCCC2=C1C(c1cccs1)n1nc(SCc3ccccc3)nc1N2 (centres undefined) 102%
Cc1ccc(NC(=O)N2CCC(c3nc4c(nnn4Cc4c(F)cccc4Cl)c(=O)[nH]3)CC2)cc1 98%
CCC(=O)N1CCCC1(C)C(=O)Nc1ccc2c(c1)CCN2C(C)=O (centres undefined) 99%
O=C(c1ccc(Cl)cc1)c1cnc(Nc2ccccc2)s1 102%
O=C(NCCSc1ncc(-c2ccccc2)[nH]1)c1ccco1 102%
COc1ccc(CCNS(=O)(=O)c2ccc(F)cc2)cc1OC 101%
COc1ccccc1C(=O)C(O)c1ccccc1OC (centres undefined) 102%
